Measurements reported in PubChem BioAssay (NCI).
About 83,000 compounds went through this panel and 20% of them were active in at least one assay; those are over-represented in the sample as a whole.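 How to read the values: 0–100, growth inhibition (40 = 60% inhibited); 0, no net growth; -100 to 0, cell death (-40 = 40% of starting cells died; -100 = all dead).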 Unmarked numbers belong to inactive results. The source made the active and inactive calls. The calls were made as follows: active = growth percent below 10; inactive = the rest.

Experiments:
Assay in all cases: NCI-60 one-dose screen, 48 h (100 = growth as untreated, 0 = no growth, -100 = all killed)
Conditions in all cases: 10 µM unless noted
T-47D breast = tested on: T-47D breast
BT-549 breast = tested on: BT-549 breast
MDA-MB-435 melanoma = tested on: MDA-MB-435 melanoma
SW-620 colon = tested on: SW-620 colon
MCF7 breast = tested on: MCF7 breast
HCT-116 colon = tested on: HCT-116 colon
HCC-2998 colon = tested on: HCC-2998 colon
KM12 colon = tested on: KM12 colon

| SMILES | growth (T-47D breast) | growth (BT-549 breast) | growth (MDA-MB-435 melanoma) | growth (SW-620 colon) | growth (MCF7 breast) | growth (HCT-116 colon) | growth (HCC-2998 colon) | growth (KM12 colon) |
| --- | --- | --- | --- | --- | --- | --- | --- | --- |
| CC[C@@]1(O)C(=O)OCc2c1cc1n(c2=O)Cc2c-1nc1ccccc1c2/C=N/OC(C)(C)C | 2.25% (active) | -7.82% (active) | 13.5% | 11.5% | 2.42% (active) | 3.24% (active) | 6.39% (active) | 1.96% (active) |
| O=C(Nc1ccc(-n2ccc3c(NC(=O)c4ccccc4)ncnc32)cc1)Nc1ccc(Cl)c(Cl)c1 | 33.5% | 33.3% | 5.82% (active) | -2.62% (active) | 0.297% (active) | -82.8% (active) | 32.7% | -8.64% (active) |
| CCOc1ccc(-n2c(-c3cc(OC)c(OC)c(OC)c3)nnc2-c2ccc(OC)cc2N)cc1 | 43.4% | 84% | 81.3% | 67.2% | 40.6% | 63.7% | 82.4% | 37.8% |
| CC(=O)c1cc2c(c(O)c1C)C(=O)C(=O)c1c(O)cccc1-2 | -28.5% (active) | -94.4% (active) | -84.3% (active) | -69% (active) | -55.6% (active) | -85.9% (active) | -84.2% (active) | -50.5% (active) |
| O=C1c2ccccc2OC=C(c2ccccc2)N1CCCCN1CCCCC1 | 0.353% (active) | 32.5% | 67.4% | 71.5% | 38.6% | 27.2% | 69.1% | 49.2% |
| COc1cc(-c2nc3ccccc3s2)ccc1OCc1nc2n(n1)S(=O)(=O)c1ccccc1N2C | 85.3% | 80.2% | 90% | 92.4% | 90.5% | 66.1% | 109% | 84.2% |
| CCCCNc1cc(C(=O)O)cc(S(N)(=O)=O)c1Oc1ccccc1 | 103% | 104% | 99.3% | 99.1% | 111% | 110% | 103% | 107% |
| COc1cc(C(=O)NNC(=O)c2ccccc2C(=O)O)cc(OC)c1OC | 39.5% | 58.4% | 60.4% | 36.9% | 30.1% | 29% | 68.5% | 36.9% |
| CCCC(=O)Oc1ccc(/C(=C(\C)c2ccc(Cl)cc2)c2ccc(OCCN(CC)CC)cc2)cc1 | -33.1% (active) | 22.7% | -85.9% (active) | -80.2% (active) | -78.4% (active) | -86.7% (active) | -65.4% (active) | -44.4% (active) |
| O=C(NCCNc1nccc(-c2c(-c3cccc(O)c3)nc3sccn23)n1)Nc1cc(C(F)(F)F)cc(C(F)(F)F)c1 | 72% | 87.6% | 9.9% (active) | 73.5% | 67.5% | 66.3% | 65.5% | 43.1% |
| Cc1cc(NC(=O)c2cccc(C(F)(F)F)c2)ccc1-n1ccc2c(NC(=O)c3ccccc3)nccc21 | 78.8% | 88.7% | 105% | 110% | 103% | 83.5% | 115% | 100% |
| O=C(Nc1ccc(-n2cc(-c3ccncc3)c(-c3ccc(O)c(Cl)c3)n2)cc1)c1cc(Cl)cc(Cl)c1 | 49.3% | 25.8% | 21.5% | 33.6% | 33.3% | 17.6% | 39.3% | 24.3% |
| CC(C)(C)OC(=O)N1CC(Cn2cc(C(F)(F)F)c3c(Cl)ncnc32)C1 | 42.6% | -91.1% (active) | -83.4% (active) | -37.6% (active) | -32.7% (active) | -84.5% (active) | -89.2% (active) | -50.4% (active) |
| O=C(O)c1cccc2oc(-c3ccccc3O)nc12 | 52.2% | 75.5% | 71.3% | 47.3% | 59.1% | 36.8% | 44.7% | 46% |
| OCc1cn(-c2ccc(Cl)cc2)nc1-c1ccc(O)cc1 | 85.3% | 86.1% | 88.9% | 112% | 90.4% | 96.9% | 103% | 90.9% |
| Nc1ncc(-c2ccc3ncnc(Nc4cncc(Cl)c4)c3c2)cn1 | -7.28% (active) | 64.2% | 75.1% | 95.8% | 37.8% | 82.4% | 79.7% | 82.5% |

| SMILES | growth (T-47D breast) | growth (BT-549 breast) | growth (MDA-MB-435 melanoma) | growth (SW-620 colon) | growth (MCF7 breast) | growth (HCT-116 colon) | growth (HCC-2998 colon) | growth (KM12 colon) |
| --- | --- | --- | --- | --- | --- | --- | --- | --- |
| O=C1CN(CCN2CC(=O)NC(=O)C2)CC(=O)N1 | 99.2% | 96.6% | 90.4% | 118% | 104% | 93.6% | 112% | 99.5% |
| CCc1cccc(C)c1NC(=O)c1sc2nc3c(cc2c1N)CCCCC3 | 46.7% | 58.3% | -16.9% (active) | 23.8% | 18.9% | 21.1% | 54.7% | 23% |
| O=C(Nc1ccc(F)cc1)Nc1ccc(Cl)c([N+](=O)[O-])c1 | 6.68% (active) | 42.4% | 21.1% | 19% | 7.97% (active) | 7.12% (active) | 20.2% | 12.4% |
| C#CC(=O)/C=C/CCCCCCC#CC(=O)CCC(=O)C#CCCCCCC/C=C/C(=O)C#C | 24.8% | -15.3% (active) | -33.6% (active) | 8.47% (active) | 21.6% | -7.8% (active) | 63.9% | 49.2% |
| CCC1S/C(=N\N=C(/C)c2ccco2)N(c2ccccc2)C1=O (stereo not drawn) | 107% | 106% | 92.7% | 119% | 81% | 68.6% | 112% | 86.1% |
| O=C(COc1ccc(Cl)cc1Cl)N1N=C(c2ccc(Cl)cc2Cl)CC1(O)c1cc(F)c(Cl)cc1Cl (stereo not drawn) | 98.8% | 111% | 107% | 116% | 95.6% | 95% | 124% | 117% |
| COc1ccc(-c2cnc(-c3ccc(F)cc3)[nH]2)cc1 | 86.9% | 314% | -6.97% (active) | 18.6% | 26.3% | -68.8% (active) | -10% (active) | 30.6% |
| C=CC(C)(O)CCC1C(=C)CCC2C(C)(C)CCCC12C (stereo not drawn) | 99.4% | 111% | 107% | 111% | 92.7% | 107% | 99.5% | 99.8% |
| O=[N+]([O-])c1ccccc1NC1c2ccccc2Oc2ccccc21 | 76.5% | 54.8% | -47.7% (active) | 19.8% | 57.1% | 30.3% | 66% | 26.3% |
| COc1ccc(/C=C2/C(=O)Nc3cc(Cl)c(-c4csc(N)n4)cc32)cc1 | 23.5% | 33.4% | -14.4% (active) | 31.2% | 25% | 36.2% | 77.3% | 25.7% |
| COc1ccccc1S(=O)(=O)Nc1ccc2c3c(cc(-c4cnn(C)c4)nc13)C(=O)N2C | 35.5% | 62.6% | 35.2% | 63.2% | 16.5% | 28.2% | 48.2% | 38.2% |
| Nc1ccc(S(=O)(=O)Nc2ccnn2-c2ccccc2)cc1 | 104% | 116% | 97% | 101% | 101% | 109% | 98.8% | 105% |
| COc1cc(/C=C/C(=O)c2ccc(Oc3ncnc4ccccc34)cc2)cc(OC)c1OC | 35.9% | 58% | 50.6% | 53.2% | 27% | 52.8% | 108% | 19.4% |
| CCCCOc1c(N)cc(Cl)cc1C(=O)OCCN(CC)CC | 99.8% | 76.5% | 111% | 99.2% | 93.3% | 80.3% | 109% | 104% |
| O=C(O)c1ccc(-c2nn(-c3ccc(C(=O)O)cc3)cc2/C=N/Nc2c(F)c(F)cc(F)c2F)cc1 | 95% | 120% | 107% | 110% | 95.7% | 100% | 100% | 100% |
